The full ranking holds about 18,000 sequences; the median of “TetR repression strength (sort-seq, GFP reporter)” is about 0.23, and the highest 2% start at about 0.68. The sample as a whole holds a higher share of the highest values than the screen did.

Sequence of TetR (class B, Tn10) (P04483 whole entry): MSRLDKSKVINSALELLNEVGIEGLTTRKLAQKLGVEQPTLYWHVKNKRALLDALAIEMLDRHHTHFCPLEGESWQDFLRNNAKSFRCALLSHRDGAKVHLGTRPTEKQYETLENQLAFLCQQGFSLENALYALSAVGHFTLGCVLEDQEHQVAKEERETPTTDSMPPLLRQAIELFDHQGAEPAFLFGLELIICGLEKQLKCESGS

The test has as its target TetR (class B, Tn10) (UniProt P04483). Description: TetR repression strength (sort-seq, GFP reporter) (relative to tetO2 = 1); higher = stronger repression. The settings on record: E. coli. The essentials:
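E. coli SIG10-MAX carried a low-copy plasmid library with eight randomized operator positions between a constitutive promoter and sfGFP, with TetR constitutively expressed. Cells grew 5 h at 37 °C in LB with 50 µg/mL chloramphenicol, then 10^6 cells were FACS-sorted into 13 fluorescence bins, each Illumina-sequenced. Repression strength is the top bin index plus one minus the read-weighted mean bin, divided by the wild-type operator value. Three independent transformations; variants with ≥30 reads in all replicates and CV ≤0.5 were averaged.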
TCCCGTCCAGTCTGAGAGA had a TetR repression strength of 0.152.

In turn, TCCCGATGAGTGTGGGAGA returned a TetR repression strength of 0.221. The sequence TCCCTATCAGTGTAGGAGA yielded a TetR repression strength of 0.484. For TCCCGCGTAGTCCGCGAGA the value was 0.172; for TCCCCGAAAGTACAGGAGA, 0.259. Take TCCCACCCAGTAGTGGAGA: the TetR repression strength worked out at 0.211. The sequence TCCCATGGAGTCGGTGAGA registered a TetR repression strength of 0.0966.

Sequence TCCCGGTAAGTCAAGGAGA returned a TetR repression strength of 0.397. The same measure for TCCCACTGAGTTGGAGAGA: 0.16; for TCCCAGCTAGTGATTGAGA: 0.306; for TCCCCTCTAGTACGTGAGA: 0.207.

Turning to TCCCGGTCAGTGGTGGAGA, the TetR repression strength amounted to 0.24. For TCCCGCGCAGTGTAAGAGA the value was 0.222; for TCCCGGATAGTGACCGAGA, 0.131; for TCCCTATAAGTCCTCGAGA, 0.529.

Consider TCCCGTTCAGTGCGAGAGA, for which the TetR repression strength is 0.0532. For TCCCTATGAGTAGTAGAGA the value was 0.204; for TCCCCGCTAGTTAAGGAGA, 0.755. The same measure for TCCCTGCTAGTGGGGGAGA: 0.0729; for TCCCGGTAAGTGATAGAGA: 0.609. Sequence TCCCGTGTAGTGTTAGAGA had a TetR repression strength of 0.24. With TCCCTCGAAGTTACCGAGA, the TetR repression strength is 0.221. For TCCCAGGCAGTGGGGGAGA, the TetR repression strength was 0.193.

For TCCCAACCAGTTTTAGAGA, the TetR repression strength was 0.399. For TCCCTATAAGTGATAGAGA the value was 0.994; for TCCCTTGAAGTGGGTGAGA, 0.165; for TCCCTGAGAGTGATCGAGA, 0.0416.

The sequence TCCCTATTAGTGAGAGAGA displayed a TetR repression strength of 0.631. For TCCCGTCGAGTCAGGGAGA the value was 0.367; for TCCCGGAGAGTATAAGAGA, 0.289; for TCCCGTCTAGTTGAGGAGA, 0.24. For TCCCCAGGAGTGATGGAGA the value was 0.176; for TCCCGCTGAGTTAGAGAGA, 0.0464. Regarding TCCCTACAAGTGCCGGAGA, the TetR repression strength amounted to 0.202.

The sequence TCCCGTCTAGTGTTAGAGA had a TetR repression strength of 0.851.

TCCCCACCAGTATCAGAGA had a TetR repression strength of 0.697. For TCCCAATCAGTAACTGAGA the value was 0.278. For TCCCGGTTAGTGTAGGAGA the value was 0.172.

Take TCCCCGTTAGTTTTGGAGA: the TetR repression strength was found to be 0.104. TCCCCACAAGTGAGGGAGA showed a TetR repression strength of 0.956. As to TCCCTTATAGTAGGCGAGA, the TetR repression strength was found to be 0.0601. TCCCGAATAGTATCAGAGA: the TetR repression strength was determined as 0.207. For TCCCAATTAGTTTGAGAGA the value was 0.313.

For TCCCTATCAGTAATTGAGA, the TetR repression strength came to 0.787. For TCCCTAGTAGTTAGGGAGA the value was 0.192; for TCCCGATGAGTTAGGGAGA, 0.296; for TCCCTGCGAGTGGTGGAGA, 0.112.

In the case of TCCCTTGTAGTCATGGAGA, the TetR repression strength came out at 0.687. The same measure for TCCCAACCAGTCATGGAGA: 0.159; for TCCCAATCAGTTGAAGAGA: 0.279; for TCCCATGGAGTTCGGGAGA: 0.228.

Turning to TCCCGACTAGTGATAGAGA, the TetR repression strength was 0.632. Turning to TCCCCAAAAGTGTGGGAGA, the TetR repression strength is 0.821.

For TCCCTGGCAGTGATGGAGA, the TetR repression strength was determined as 0.189.

With TCCCTAGAAGTTGCGGAGA, the TetR repression strength was found to be 1.2.

With TCCCCTCGAGTCTGAGAGA, the TetR repression strength was found to be 0.89. The same measure for TCCCGGCGAGTCGTTGAGA: 0.801; for TCCCAGTTAGTTCGGGAGA: 0.0688.

In turn, TCCCTGTGAGTCGCGGAGA gave a TetR repression strength of 0.327. For TCCCTATGAGTAGTGGAGA the value was 0.707; for TCCCTAGTAGTGCTTGAGA, 0.594. As for TCCCATTTAGTCTATGAGA, the TetR repression strength was determined as 0.279. The same measure for TCCCAAGCAGTGATAGAGA: 0.505; for TCCCATCAAGTTAATGAGA: 0.0658.

The sequence TCCCGCGTAGTAGGGGAGA registered a TetR repression strength of 0.425.

Sequence TCCCTCCCAGTGATAGAGA gave a TetR repression strength of 0.561. The same measure for TCCCTTACAGTCCACGAGA: 0.808; for TCCCAGTCAGTCTTTGAGA: 0.726. For TCCCGGTCAGTGCTAGAGA the value was 0.638. TCCCGATCAGTGATAGAGA gave a TetR repression strength of 0.778. The same measure for TCCCCACCAGTGAGGGAGA: 0.933; for TCCCTGGGAGTCGAAGAGA: 0.196. As for TCCCGCAGAGTGTCTGAGA, the TetR repression strength amounted to 0.216. In turn, TCCCAGACAGTACTCGAGA came in with a TetR repression strength of 0.444. For TCCCTTTGAGTCGCAGAGA the value was 0.386; for TCCCCTTGAGTTTGTGAGA, 0.323. Take TCCCTGGAAGTGGGGGAGA: the TetR repression strength is 0.208. Sequence TCCCATAAAGTGCTCGAGA displayed a TetR repression strength of 0.225. The same measure for TCCCGGATAGTTGATGAGA: 0.285; for TCCCCTGTAGTCGTAGAGA: 0.344. Sequence TCCCTATCAGTTCCTGAGA had a TetR repression strength of 0.76. TCCCCGGCAGTCTGGGAGA registered a TetR repression strength of 0.271. For TCCCTTTCAGTAGGGGAGA the value was 0.194; for TCCCTATCAGTCCGAGAGA, 0.324. As for TCCCGTTGAGTCGATGAGA, the TetR repression strength was 0.335.

In turn, TCCCGGACAGTTGGGGAGA displayed a TetR repression strength of 0.922.

The sequence TCCCTTTGAGTGAATGAGA gave a TetR repression strength of 0.472. TCCCTCTCAGTGATAGAGA displayed a TetR repression strength of 0.866.

The sequence TCCCCGCGAGTGACAGAGA came in with a TetR repression strength of 0.569.

TCCCGGTTAGTGCAAGAGA: the TetR repression strength worked out at 0.415. As to TCCCGCCAAGTGCGCGAGA, the TetR repression strength turned out to be 0.258.

In the case of TCCCCCTCAGTTGATGAGA, the TetR repression strength was 0.262.

For the sequence TCCCTGTGAGTGAGAGAGA, the TetR repression strength is 0.407. Sequence TCCCGTAGAGTGTACGAGA returned a TetR repression strength of 0.175. TCCCTATAAGTTACTGAGA gave a TetR repression strength of 0.711. For TCCCCCAGAGTTAACGAGA the value was 0.207; for TCCCTTGTAGTCGGGGAGA, 0.938; for TCCCGGGAAGTGGGGGAGA, 0.274. TCCCGGGTAGTCTGAGAGA gave a TetR repression strength of 0.147. With TCCCCACGAGTTCAGGAGA, the TetR repression strength came out at 0.271. The same measure for TCCCGTAAAGTTCAAGAGA: 0.415; for TCCCGCTTAGTCCGTGAGA: 0.183; for TCCCGTCTAGTGAAGGAGA: 0.315. For TCCCATGGAGTATGAGAGA the value was 0.417; for TCCCAAACAGTTTGTGAGA, 0.0981. The same measure for TCCCCGGTAGTTTGAGAGA: 0.302; for TCCCGCTAAGTCCGGGAGA: 0.188.

Values taken from a collection of fitness landscapes (doi:10.1038/s41467-024-54723-y).
